Rows were chosen to be rich in hits. Some 2.4% of all compounds tested hit in one or more screens of this group.
HSP90 inh – HSP90 inhibitors, primary screen, cell lysate, luminescence; Heat shock protein HSP 90 (rabbit reticulocyte lysate; luciferase refolding); Rabbit reticulocyte lysate, luciferase refolding luminescence, 3 h; inhibition, % at 5.6 µM; 0.91% of 290,000 active; AID 1789, 2009;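 active = inhibition above the screen-wide mean plus 3 SD, computed separately per campaign, cut at about 16% in these data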;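 note: 0% = DMSO wells and 100% = 60 µM geldanamycin wells; inhibitors lower the luminescence because luciferase stays unfolded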
TRAIL sens C8 – viability loss with TRAIL in NB7+C8 cells, primary screen, TRAIL sensitizer project, cell-based, ATPlite luminescence; inhibition (viability loss, TRAIL sensitization), % at 10 µM; 1% of 360,000 active; AID 624354, 2012;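 active = compounds causing at least 50% loss of cell viability in the single-dose screen, relative to plate controls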
PPC-1+TRAIL kill – compounds killing PPC-1 cancer cells with TRAIL present, primary screen, TRAIL potentiator project, ATPLite luminescence, uHTS | PPC-1 cells + TRAIL, ATPLite viability luminescence | cell killing (% activity), % at 4 µM or 5 µM | 0.41% of 220,000 active;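 active = cell killing above 50% in the first pass at 4 µM, then a duplicate retest at 5 µM averaging 50% or more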;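 note: plate controls were cells with TRAIL plus DMSO for no effect and medium-only wells lacking cells for full effect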
STAT3 inh – IL-6 driven STAT3 reporter inhibitors, primary screen, U3A cells, luciferase, luminescence, MLSCN library; IL-6 STAT3-luciferase reporter; host cell line lacks STAT1; inhibition, % at 5.5 µM; 0.89% of 190,000 active; AID 862, 2007;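 active = inhibition above the mean inhibition across all screened compounds plus 3 SD, cut at about 44% in these data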;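 note: 0% = DMSO only wells and 100% = 100 µM nifuroxazide control wells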
HSF1 inh – HSF1 inhibitors in luciferase reporter cells, primary screen, cell-based, NIH3T3, luminescence. NIH3T3-HGL HSE-luciferase, MG132-induced, luminescence 8 h; active compounds read low. activity change, negative = inhibition, % at 7.5 µM (by protocol). 0.77% of 300,000 active. AID 2098, 2009;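 active = more than half of replicate wells show activity change below -50%, luminescence cut by over half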;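 note: luciferase reports HSF-1 transcriptional activity via heat shock element; 0% = median of DMSO wells and -100% = zero luminescence signal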
STAT1 blocker – STAT1 signaling inhibitors, primary screen, cell-based, HTS, luciferase reporter; inhibition, % at 5.5 µM; AID 920, 2007; NIH 3T3 STAT1-luciferase reporter, IFN-gamma, luminescence; 0.35% of 200,000 active;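 active = inhibition above a set limit, the mean inhibition across all tested compounds plus 3 SD, cut at about 34% in these data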;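 note: 0% = IFN-gamma with DMSO and 100% = IFN-gamma with 300 µM nifuroxazide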
HSP90 inh confirm – HSP90 inhibitors, confirmation, cell lysate, luminescence | inhibition, % at 5.9 µM | shares compounds with HSP90 inh | rabbit reticulocyte lysate, luciferase refolding luminescence, 3 h | 64% of 2,300 active; in the data active = inhibition above about 18%;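 note: 0% = vehicle wells and 100% = reference inhibitor wells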
FLuc counter – firefly luciferase inhibitors, HSP90 counter-screen, confirmation, artefact control for HSP90 inhibitor project, biochemical, luminescence, triplicate | inhibition, % at 5.9 µM | purified native firefly luciferase | shares compounds with HSP90 inh | 48% of 2,300 active;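 active = inhibition above the mean inhibition of all tested sample wells plus 3 SD, cut at about 10% in these data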;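 note: 0% = DMSO with luciferase and 100% = wells lacking luciferase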
Target sequence (P08659 whole entry, looked up): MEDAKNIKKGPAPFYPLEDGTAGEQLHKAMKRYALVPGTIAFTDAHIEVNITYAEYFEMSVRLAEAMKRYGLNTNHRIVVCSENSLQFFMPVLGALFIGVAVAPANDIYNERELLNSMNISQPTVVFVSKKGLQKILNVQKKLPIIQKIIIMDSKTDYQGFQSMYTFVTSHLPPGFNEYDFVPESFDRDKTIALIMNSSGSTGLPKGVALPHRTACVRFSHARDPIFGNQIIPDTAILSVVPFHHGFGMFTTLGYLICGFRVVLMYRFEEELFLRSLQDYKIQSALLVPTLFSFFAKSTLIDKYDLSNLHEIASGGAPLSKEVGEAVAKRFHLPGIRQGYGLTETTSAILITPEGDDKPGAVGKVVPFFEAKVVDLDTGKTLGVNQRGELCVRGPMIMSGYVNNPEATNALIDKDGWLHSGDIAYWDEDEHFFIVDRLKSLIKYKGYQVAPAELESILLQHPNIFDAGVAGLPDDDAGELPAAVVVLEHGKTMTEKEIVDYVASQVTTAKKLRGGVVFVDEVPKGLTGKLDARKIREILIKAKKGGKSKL
Starred values were filed as active, the others as inactive; nt = no result shown.

SMILES	HSP90 inh	TRAIL sens C8	PPC-1+TRAIL kill	STAT3 inh	HSF1 inh	STAT1 blocker	HSP90 inh confirm	FLuc counter
C=CCc1ccc(OCCn2cccc2C=O)c(OC)c1	23*	3	-17	13	17	-53	35*	-18
CCNC(=O)C1(C)CCCN(Cc2ccc(Oc3ccccc3)cc2)C1 (stereo not given)	nt	20	nt	nt	nt	nt	nt	nt
O=C(Nc1ccccc1)c1ccc2c(c1)OCCO2	5	34	46	28	14	-50	nt	nt
Cc1ccc(-c2cc(C(=O)N3CCOCC3)c3ccccc3n2)cc1	6	16	20	-17	-3	-2	nt	nt
CC(C)CC(=O)N1CC(=O)Nc2ccc(F)cc2C1c1ccccc1 (stereo not given)	39*	-15	nt	nt	5	nt	-6	-10
CCN(CC)S(=O)(=O)c1ccc(C)c(NC(=O)CN2CCN(Cc3ccccc3)CC2)c1	29*	-7	8	nt	-2	nt	5	-1
C#CCNC(=O)c1csc([C@@H]2O[C@H](CO)[C@@H](O)[C@H]2O)n1	nt	4	nt	nt	nt	nt	nt	nt
Cc1c(C(=O)O)cccc1-n1c(C)cc(/C=N/NC(=O)c2cc3ccccc3o2)c1C	22*	7	15	8	-1	3	14	-11
CC(c1ccccc1)N1C(=O)c2ccc(C(=O)NCc3cccnc3)cc2C1=O (stereo not given)	-4	-22	nt	nt	1	nt	nt	nt
N/C(=N\OC(=O)c1ccc([N+](=O)[O-])cc1Cl)c1ccccn1	67*	88*	nt	nt	-10	nt	61*	90*
COC(=O)CC1C(=O)NC(C)=C1C(=O)OC (stereo not given)	37*	nt	8	nt	-3	nt	3	1
CCOC(=O)N1CCN(C(=O)c2ccc3c(=O)n(Cc4ccc(Cl)cc4)c(=S)[nH]c3c2)CC1	2	-9	14	19	18	2	nt	nt
COc1cccc(/C=N/Nc2ncccc2[N+](=O)[O-])c1OC	67*	10	24	nt	-7	nt	77*	70*
COc1ccc(/C(C)=N/NC(=O)Cn2nc([N+](=O)[O-])cc2C)cc1	30*	9	0	nt	-2	nt	-1	-7
CN(C)CCN1CCN(C2CN(Cc3ccc(F)cc3)S(=O)(=O)C2)CC1 (stereo not given)	nt	-15	nt	nt	nt	nt	nt	nt
NC(=O)c1ccc(NC(=O)COC(=O)CCC2CCCC2)cc1	nt	-9	nt	nt	nt	nt	nt	nt
Cc1ccc(S(=O)(=O)N2[C@H](CC(=O)c3ccc(Cl)c(Cl)c3)OC[C@@H]2C(C)C)cc1	nt	-10	nt	nt	nt	nt	nt	nt
COCCN1C[C@@H](CO)O[C@@H](n2cnc3c(NC4CCC4)ncnc32)C1	nt	16	nt	nt	nt	nt	nt	nt
CC(=O)c1ccc(S(=O)(=O)N2CCN(C(=O)CSc3ccc(F)cc3)CC2)cc1	24*	7	nt	nt	4	nt	-7	-10
Cc1cc(C)nc(Nc2nc(-c3ccccc3)cs2)n1	28*	77*	nt	nt	-20	nt	51*	37*
COc1ccccc1/C=N\N=C(\N)c1ccccn1	25*	4	11	11	3	-70	9	-12
COc1ccccc1Nc1nc(-c2sc(NC(=O)c3ccccc3)nc2C)cs1	47*	-21	-7	14	9	-5	24*	-11
CC(=O)N1CCC(c2nc3ccccc3n2C(C)C(=O)NCc2ccccc2)CC1 (stereo not given)	nt	6	nt	nt	nt	nt	nt	nt
CC(c1ccccc1)n1c(-c2cccs2)nc2c(c(=O)c3ccccc3n2C)c1=O (stereo not given)	25*	-14	8	nt	0	nt	-1	-12
Cc1nc(NC(=O)c2ccc(OCC(C)C)cc2)sc1Cc1ccc2c(c1)OCO2	32*	4	15	2	-14	-6	7	-6
SMILES	HSP90 inh	TRAIL sens C8	PPC-1+TRAIL kill	STAT3 inh	HSF1 inh	STAT1 blocker	HSP90 inh confirm	FLuc counter
COc1ccc(/C=C/C(=O)Nc2ccccc2C(F)(F)F)cc1OC	-3	10	7	18	10	2	nt	nt
CCc1ccccc1Oc1nc(NC(C)C)nc2ccsc12	nt	-2	nt	nt	nt	nt	nt	nt
Cc1c(C)c2ccc(OCC(=O)Nc3ccccn3)c(C)c2oc1=O	96*	93*	nt	nt	-88*	nt	100*	91*
CCOC(=O)c1c(C)n(-c2ccccc2)c2ccc(O)cc12	-2	16	nt	11	-4	-6	nt	nt
CCC(CC)C(=O)N(C)c1c(C)nc2c(OCc3ccc(OC(F)F)cc3)cccn12	nt	-10	nt	nt	nt	nt	nt	nt
O=C(COc1ccccc1)Nc1ccc(-c2nnc(-c3ccco3)o2)cc1	2	11	-20	3	9	-27	nt	nt
COc1ccc(N(CC(=O)NCc2ccc(F)cc2)C(=O)Cn2nnc(-c3ccc(C)o3)n2)cc1OC	49*	-8	nt	nt	-87*	nt	0	-3
Cc1cccc(-c2onc3ccc(C(=O)/C=C/N(C)C)cc23)c1	39*	-10	nt	nt	-7	nt	-3	-8
CCCc1ccc(OCc2ccc(C(=O)OC)o2)c(OC)c1	24*	-1	21	-12	-6	-35	30*	-21
CC(=O)N1/C(=C/c2ccc(N(C)C)cc2)C(=O)c2ccccc21	18*	-47	2	4	-7	14	5	-13
Cc1ccc(NC(=O)C2CCN(c3ncnc4c3nc3n4CCCCC3)CC2)nc1	34*	0	nt	nt	3	nt	-10	-22
O=C(COc1cccc2cccnc12)N1CCc2ccccc21	-1	5	9	-2	24	-27	nt	nt
O=C(c1ccoc1)N1CCN(c2cc(-c3ccccc3)nc3cc(-c4ccccc4)nn23)CC1	nt	43	nt	nt	nt	nt	nt	nt
COc1cc(C2C(C#N)=C(N)Oc3n[nH]c(-c4cccs4)c32)cc(OC)c1O (stereo not given)	24*	-9	13	4	24	-7	-3	-7
CCn1cc(SCC(=O)N2CCOCC2)c2ccccc21	-4	6	6	-7	10	-23	nt	nt
O=C(CCCc1ccccc1)Nc1cccc(C(=O)O)c1	61*	13	19	73*	-36	71*	71*	75*
O=C(Cc1ccccc1)NNc1ccc2ccccc2c1	39*	-2	10	-15	-63*	14	5	-3
CN(C)CCOc1ccc(-c2c(-c3ccccc3)sc3ccccc23)cc1	nt	41	nt	nt	nt	nt	nt	nt
COc1ccccc1CNS(=O)(=O)c1cc(CN2C(=O)c3cccnc3C2=O)ccc1OC	-1	-15	nt	nt	-7	nt	nt	nt

Compound activity deposited in PubChem BioAssay by several laboratories.
